Results taken from the OligoGym collection.

These sequences were tested against ZFHX4 (assay: pooled miR-30 sensor sort-seq; sequence = guide strand). Conditions: shRNA.
Note: reference of the scale not given here.

| Sequence | sensor-assay potency score (higher = more potent) |
| --- | --- |
| TTTGTTGCTGAGGACGTCCTGA | -0.337 |
| TTTGTCATCGCAGACCTCCGTG | -0.26 |
| TTCTTCTGTACCTTCTGCCTGT | 0.382 |
| TTTATTTCTCTGTCGTTCCTTA | 0.274 |
| TTGCTCTCTGACATCTTGCTAG | -0.546 |
| TAACATTTCACATTCTTGCATG | -0.369 |
| TTGCTTGTTCGAATGTACCGTT | 0.0955 |
| TAGAGCTACTATCACTTCCTAC | -0.103 |
| TTTGTTACCAATACTATCGGTG | -0.044 |
| TTGAAGTTCAGCTTCACTCAGT | 0.0714 |
| ATCGCTAACACAACCATCGAAT | -0.685 |
| TTGATCTTGCAGTGTGTCGGGG | 0.234 |

These sequences were tested against ZFP62 in the same assay as above. Conditions: shRNA.

| Sequence | sensor-assay potency score (higher = more potent) |
| --- | --- |
| TATGTAATTTCTTAACAGCATT | -1.56 |
| TTTATGTTGAACAAGGCGGGAA | 0.133 |
| TTGAGTGTGAGATGTAGGCTTT | -0.179 |
